# Results: the supplement of paper PMC8371130
# Structures can show the parent of a compound that is named as a salt.
# System: HL-1
# Experiment: relative cell viability (CellTiter-Glo) vs DMSO control (% of DMSO control); higher = more viable cells
# How it was run: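 One day after HL-1 mouse atrial cardiomyocytes were plated (1000 cells per well, 384-well plates) with compounds at 40, 200, 1000 or 5000 nM in 0.01% DMSO, they were transferred to a hypoxic workstation at 1% O2. After 48 h there, the cells were reoxygenated for 24 h in a normal incubator, and comparison cells stayed in normoxia throughout the same time. Cell viability was quantified with CellTiter-Glo luminescence and normalised to vehicle-treated control cells.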
# [1] = oxygen condition: hypoxia 48 h (1% O2) + reoxygenation 24 h, 40 nM
# [2] = oxygen condition: hypoxia 48 h (1% O2) + reoxygenation 24 h, 200 nM
# [3] = oxygen condition: hypoxia 48 h (1% O2) + reoxygenation 24 h, 1000 nM
# [4] = oxygen condition: hypoxia 48 h (1% O2) + reoxygenation 24 h, 5000 nM
# [5] = oxygen condition: normoxia 72 h, 40 nM
# [6] = oxygen condition: normoxia 72 h, 200 nM
# [7] = oxygen condition: normoxia 72 h, 1000 nM
# [8] = oxygen condition: normoxia 72 h, 5000 nM
Structure (SMILES),relative cell viability [1],relative cell viability [2],relative cell viability [3],relative cell viability [4],relative cell viability [5],relative cell viability [6],relative cell viability [7],relative cell viability [8]
CC[N+]1(C)CCCC(OC(=O)C(O)(c2ccccc2)c2ccccc2)C1 (stereo not given) [Pipenzolate Bromide],101,98.3,102,105,100,111,101,116
Cc1cccc(C)c1NC1=NCCCS1 [Xylazine HCl],99.5,101,103,107,106,98.1,102,105
Cn1c(CCCC(=O)O)nc2cc(N(CCCl)CCCl)ccc21 [Bendamustine HCL],111,111,108,110,114,114,110,111
C=CCN1CC[C@]23c4c5ccc(O)c4O[C@H]2C(=O)CC[C@@]3(O)[C@H]1C5 [Naloxone HCl],109,103,104,117,104,104,109,113
Cc1cccc(C)c1NC(=O)CN1CCCC1=O [Nefiracetam],101,99.1,102,104,101,97.1,105,101
N.N.[Cl][Pt][Cl] [Cisplatin],91.6,77.8,80.1,111,82.7,80.6,89.5,110
C[C@]12C/C(=C/O)C(=O)C[C@@H]1CC[C@@H]1[C@@H]2CC[C@@]2(C)[C@H]1CC[C@]2(C)O [Oxymetholone],104,104,104,114,104,102,105,115
CC(O)(CS(=O)(=O)c1ccc(F)cc1)C(=O)Nc1ccc(C#N)c(C(F)(F)F)c1 (stereo not given) [Bicalutamide],106,107,107,104,106,111,110,107
CN(C)C(=O)Oc1cccc([N+](C)(C)C)c1 [Neostigmine bromide],106,100,97.4,113,101,105,103,109
CC[C@@]1(O)C(=O)OCc2c1cc1n(c2=O)Cc2cc3ccccc3nc2-1 [Camptothecin],104,103,93.9,37.7,104,105,89.7,35.6
C#C[C@]1(O)C=C[C@H]2[C@@H]3CCC4=CC(=O)CC[C@@H]4[C@H]3CC[C@@]21CC [Gestodene],102,100,109,107,111,103,105,106
CCC1(c2cccc(O)c2)CCCCN(C)C1 (stereo not given) [Meptazinol HCl],97.8,103,103,109,97.7,98.3,102,108
O=c1[nH]c2ccccc2n1CCCN1CCC(n2c(=O)[nH]c3cc(Cl)ccc32)CC1 [Domperidone],104,105,102,109,100,98.5,101,113
O=C(O)c1nn(Cc2ccc(Cl)cc2Cl)c2ccccc12 [Lonidamine],104,105,109,111,111,102,122,112
CC(=O)O[C@H]1C[C@@H]2CC[C@@H]3[C@H](CC[C@@]4(C)[C@H]3C[C@H]([N+]3(C)CCCCC3)[C@@H]4OC(C)=O)[C@@]2(C)C[C@@H]1[N+]1(C)CCCCC1 [Pancuronium],103,101,102,109,101,105,108,101
O=C(O[C@H]1C[N+]2(CCCOc3ccccc3)CCC1CC2)C(O)(c1cccs1)c1cccs1 [Aclidinium Bromide],104,108,108,110,103,115,106,121
CN1[C@@H]2CC[C@H]1C[C@@H](OC(=O)[C@H](CO)c1ccccc1)C2 [Hyoscyamine],104,103,109,106,109,101,114,116
CNCC(=O)c1ccc(O)c(O)c1 [Adrenalone HCl],97.4,101,106,108,99.1,105,99.6,107
CCN(C)C(=O)Oc1cccc([C@H](C)N(C)C)c1 [Rivastigmine tartrate],105,102,110,109,99.9,106,108,105
C=CC[C@]1(O)CC[C@H]2[C@@H]3CCC4=CC(=O)CCC4=C3C=C[C@@]21C [Altrenogest],105,110,106,108,104,107,102,105
C[C@]12CCC(=O)C=C1C=C[C@@H]1[C@@H]2CC[C@@]2(C)[C@H]1CC[C@@]2(O)CCC(=O)O [Potassium Canrenoate],100,96.7,97.6,103,101,98.6,94.2,108
CC(C)NCC(O)c1ccccc1Cl (stereo not given) [Clorprenaline HCL],104,102,106,117,105,102,103,108
Cc1cccc([C@H](C)c2c[nH]cn2)c1C [Dexmedetomidine],112,105,106,107,107,104,118,116
CCC(COC(=O)c1cc(OC)c(OC)c(OC)c1)(c1ccccc1)N(C)C (stereo not given) [Trimebutine],104,95.7,100,103,98.5,98.1,101,104
O=C1CC[C@@]2(O)[C@H]3Cc4ccc(O)c5c4[C@@]2(CCN3CC2CC2)[C@H]1O5 [Naltrexone HCl],102,106,99.6,108,107,106,113,110
C/C=C(\C)C(=O)N[C@@H](c1ccccc1)[C@@H](O)C(=O)O[C@H]1C[C@@]2(O)[C@@H](OC(=O)c3ccccc3)[C@@H]3[C@]4(OC(C)=O)CO[C@@H]4C[C@H](O)[C@@]3(C)C(=O)[C@H](OC(C)=O)C(=C1C)C2(C)C [Cephalomannine],24.9,28,23.6,28,21.5,21.7,20.2,25.3
CCC1(c2ccc(N)cc2)CCC(=O)NC1=O (stereo not given) [Aminoglutethimide],104,99.3,89.1,72.3,99.4,93.8,92.1,66.7
CCOC(=O)c1cncn1[C@H](C)c1ccccc1 [Etomidate],101,107,118,115,104,109,104,109

Structure (SMILES),relative cell viability [1],relative cell viability [2],relative cell viability [3],relative cell viability [4],relative cell viability [5],relative cell viability [6],relative cell viability [7],relative cell viability [8]
CN1C(=O)COc2c(C(=O)NC3CN4CCC3CC4)cc(Cl)cc21 (stereo not given) [Azasetron HCl],98.7,97.9,105,106,94.8,98.3,110,107
CCCN1C[C@H](CSC)C[C@@H]2c3cccc4[nH]cc(c34)C[C@H]21 [Pergolide mesylate],103,100,106,109,105,102,110,120
Cc1cccc(Cc2c[nH]cn2)c1C [Detomidine HCl],100,94.5,101,103,92.9,88.2,98.6,113
CC(=O)O[C@@]12CO[C@@H]1C[C@H](O)[C@@]1(C)C(=O)[C@H](O)C3=C(C)[C@@H](O)C[C@@](O)([C@@H](OC(=O)c4ccccc4)[C@H]21)C3(C)C,86.6,102,105,113,105,105,103,124
O=P1(N(CCCl)CCCl)NCCCO1 (stereo not given) [Cyclophosphamide monohydrate],100,94.2,97.1,108,104,97,106,111
COc1ccc(OC)c(C(O)C(C)N)c1 (stereo not given) [Methoxamine HCl],107,102,101,102,102,105,80.9,123
C[C@]12CC[C@H](O)CC1=CC[C@@H]1[C@@H]2CC[C@]2(C)C(=O)CC[C@@H]12 [Dehydroepiandrosterone],102,94,96.2,111,95.4,95.8,93.8,111
C[C@@H]1O[C@@H](O[C@H]2C[C@@H](O)[C@]3(CO)[C@H]4[C@H](O)C[C@]5(C)[C@@H](C6=CC(=O)OC6)CC[C@]5(O)[C@@H]4CC[C@]3(O)C2)[C@H](O)[C@H](O)[C@H]1O [Ouabain],101,103,95.3,115,105,105,98.8,124
OC(c1ccccc1)(c1ccccc1)C1CCNCC1 [Azacyclonol],104,104,106,108,108,101,104,115
CC(C)N(CCNC(=O)CN1CCCC1=O)C(C)C [Pramiracetam],104,103,106,112,98.6,104,107,111
CNC(=O)Oc1ccc2c(c1)[C@]1(C)CCN(C)[C@@H]1N2C [Physostigmine Salicylate],89.5,84.3,69.5,41.9,84.3,84.1,64.7,48.8
CN(C)C(=O)Oc1ccc[n+](C)c1 [Pyridostigmine Bromide],98.7,104,103,103,92.1,104,95.5,100
Cc1cccc([C@H](C)c2c[nH]cn2)c1C [Dexmedetomidine HCl],111,107,102,89.4,106,96.7,98.5,99.5
COC(=O)C1=CCCN(C)C1 [Arecoline],105,108,106,111,109,112,109,111
COc1ccc(C(=O)N2CCCC2=O)cc1 [Aniracetam],106,111,110,113,101,104,111,116
CC[C@@H](C(N)=O)N1CCCC1=O [Levetiracetam],113,109,118,113,109,113,116,117
O=P1(NCCCl)OCCCN1CCCl (stereo not given) [Ifosfamide],110,117,124,109,103,101,117,112
C=C1C[C@@H]2[C@H](CC[C@]3(C)C(=O)CC[C@@H]23)[C@@]2(C)C=CC(=O)C=C12 [Exemestane],108,98.9,107,105,107,106,124,112
C[C@]12CC[C@H]3[C@@H](CC[C@@]45O[C@@H]4C(O)=C(C#N)C[C@]35C)[C@@H]1CC[C@@H]2O [Trilostane],101,104,108,107,113,116,102,108
NCCc1c[nH]c2ccc(O)cc12 [Serotonin HCl],102,96.6,99.8,107,101,101,100,113
CNC1CC(N)C(O)C(OC2OC(CO)C(O)C3OC4(OC(C(N)CO)C(O)C(O)C4O)OC23)C1O (stereo not given) [Hygromycin B],108,102,107,110,104,106,110,106
CN1[C@@H]2CC(O)C[C@H]1[C@@H]1O[C@@H]12 (stereo not given in full) [Scopine],98.4,101,100,105,94.7,99.2,96.5,105
C[N+](C)(C)CCCCCCCCCC[N+](C)(C)C [Decamethonium bromide],106,103,107,112,107,103,106,117
O=C(O[C@H]1C[C@H]2CC[C@@H](C1)[N+]21CCCC1)C(O)(c1ccccc1)c1ccccc1 [Trospium chloride],95,98.6,90.1,105,103,95.1,95.8,101
COc1ccc(C(CN(C)C)C2(O)CCCCC2)cc1 (stereo not given) [Venlafaxine],97.2,96.1,101,102,102,96.1,99.5,108
C[N+]1(C)[C@@H]2C[C@@H](OC(=O)[C@H](CO)c3ccccc3)C[C@H]1[C@@H]1O[C@@H]12 [Methscopolamine],99.5,101,100,106,97.5,101,101,101
CN1c2ccccc2C(NCCCCCCC(=O)O)c2ccc(Cl)cc2S1(=O)=O (stereo not given) [Tianeptine sodium],106,105,108,106,98.8,103,104,110
